{
  "source": "PubChem BioAssay AID504375",
  "about": "(National Center for Advancing Translational Sciences (NCATS), 2011)",
  "note": "About 25 (2%) of roughly 1,600 compounds were called active. Roughly 7% stayed inconclusive and do not appear here. The call rests on the fitted dose curve; in most records, active means well fitted inhibition curve with a large enough effect; inconclusive means small, poorly fitted or top-dose-only effect, or effect the other way; inactive means no such curve, though single readings can be large or run the other way. Shown is part of a subset that was picked to be rich in actives. Where a call stands in place of a potency, no number is given. Potency means the concentration at half of the fitted maximal effect.",
  "data": [
    {"target": "Runt-related transcription factor 1 (Homo sapiens) + Core-binding factor subunit beta (Homo sapiens) (UniProt Q01196+Q13951)", "sequence (Q01196 whole entry, looked up)": "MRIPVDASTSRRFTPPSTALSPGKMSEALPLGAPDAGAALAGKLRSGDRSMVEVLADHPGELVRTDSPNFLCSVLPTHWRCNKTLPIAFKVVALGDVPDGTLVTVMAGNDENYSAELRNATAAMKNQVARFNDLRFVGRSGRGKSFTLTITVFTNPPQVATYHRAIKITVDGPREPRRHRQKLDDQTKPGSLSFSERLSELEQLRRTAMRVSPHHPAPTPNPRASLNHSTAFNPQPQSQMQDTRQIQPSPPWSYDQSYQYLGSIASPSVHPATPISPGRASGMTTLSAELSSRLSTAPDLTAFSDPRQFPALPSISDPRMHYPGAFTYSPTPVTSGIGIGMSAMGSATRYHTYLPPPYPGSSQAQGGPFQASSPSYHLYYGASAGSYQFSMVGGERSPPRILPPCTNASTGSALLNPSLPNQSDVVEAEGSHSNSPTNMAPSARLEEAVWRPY", "sequence (Q13951 whole entry, looked up)": "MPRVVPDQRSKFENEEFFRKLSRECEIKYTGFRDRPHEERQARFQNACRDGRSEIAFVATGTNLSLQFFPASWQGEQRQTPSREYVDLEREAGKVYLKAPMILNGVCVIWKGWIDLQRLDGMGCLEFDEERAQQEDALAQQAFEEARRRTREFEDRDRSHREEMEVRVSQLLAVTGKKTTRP", "assay": "qHTS Assay for Compounds Blocking the Interaction Between CBF-beta and RUNX1 for the Treatment of Acute Myeloid Leukemia: Hit Validation with Orthogonal Assay", "conditions": "CBFbeta-RUNX1 binding orthogonal assay, biochemical; series mostly up to 41 µM", "excerpt": "NIH Chemical Genomics Center [NCGC]\nNIH Molecular Libraries Probe Production centers Network [MLPCN]\nAssay Submitter (PI): Paul Liu\nCore Binding Factor (CBF) abnormalities are associated with 20-25% of all acute myeloid leukemias (AML), of which 5-10% are further sub classified as acute myelomonocytic leukemia with eosinophilia, also known as M4Eo in the FAB classification scheme. This subtype of leukemia is usually associated with chromosome 16 inversion (p13:q22). Chromosome 16 inversion results in formation of the fusion oncogene CBFB-MYH11, which encodes the fusion protein CBF-beta-SMMHC.\nIt has been hypothesized that the interference of CBF-beta and RUNX1 binding could have therapeutic implications for patients with CBF mediated leukemias. We developed a CBF-beta and RUNX1 binding assay in AlphaScreenTM format and optimized it for high throughput screening to search for inhibitors. The goal of this project is to screen MLPCN's compound collection (MLSMR) for identifying the inhibitors of the interaction between CBF-beta and RUNX1 proteins as research probes. If these probes work well in the animal models, the ultimate goal of this project is to development a new drug treatment for this disease.\nThis assay can not be used to assess how apparent inhibitors interfere with protein binding, and whether inhibitors specifically bind to either protein. Disruption of this protein-protein interaction, through any mechanism, is the intended target activity.\nThe present data set was run to confirm the activity of hits from the primary screen using an orthogonal assay technology for measuring protein-protein interaction disruption.\nA TR-FRET (time resolved fluorescence resonance energy transfer) assay was performed using the same assay buffer, protein concentrations and incubation times as described previously in the AlphaScreen assay, except that terbium (Tb+) labeled anti-his-antibody and XL665 linked streptavidin were used to capture the binding signal. The Tb+ labeled anti-his-antibody captures His(6)-CBF and XL665 linked streptavidin binds to biotin-RUNX1. The binding of RUNX1 to CBFbrings Tb+ and XL665 to proximity resulting in a TR-FRET signal. Briefly, in a white 384-well plate, 10 µl/well of mixture of biotin-RUNX1 and His(6)-CBFwere incubated with 10 µl/well buffer (positive control) or 10 µl/well compounds (negative control) for 20 min followed by an addition of 10 µl/well of Tb+ labeled anti-his(6)-antibody and XL665 linked streptavidin. After 90 min of incubation in the dark, the assay plate was measured in the Envision plate reader using TR-FRET detection mode. For the 1536-well plate format, 3 µl/well mixture of biotin-RUNX1 and His(6)-CBF (30 nM per protein) was incubated with 23 nl/well compound (dissolved in 100% DMSO) or the equivalent DMSO concentration (positive control) for 30 min followed by the addition of 1 µl/well of 0.44 ng Tb+ labeled anti-his(6)-antibody and 5 nM streptavodin-XL665. After 90 min of incubation, the assay plate was measured in the Envision plate reader.\nThe TR-FRET assay for detecting interaction between HIV-I Tat and […] was similarly performed with the recombinant full-length HIV-I Tat CLADE B and HIV-I Tat Biotin conjugated proteins supplied by Diatheva (Fano, Italy). Briefly, the His-CBF and Biotin-RUNX1 complex at a working concentration of 83.3 nM per protein were pre-incubated in assay buffer for 10 minutes on ice. Then HIV-I Tat or unlabeled CBF were added to reach final concentrations (Supplementary Figure 4b) and incubated for 5 minutes. Finally anti-His antibody and streptavidin-XL665 at a final concentration of 2.2 ng and 5 nM, respectively, were added to the plate, which was incubated for 1 hr prior to reading on the PerkinElmer Envision plate reader.\nKeywords: MLSMR, MLPCN, NIH Roadmap, qHTS, NCGC, Core binding factor, CBF, CBF-beta, Acute myeloid leukemia", "values": [
      {"smiles": "CN(N=O)c1ccc(O)c(O)c1", "Potency": "2510 nM (active)"},
      {"smiles": "Cn1c(O)c(/C=N/N2CCOCC2)c(=O)[nH]c1=S", "Potency": "inactive"},
      {"smiles": "CCCCc1ccc(C(=O)O)nc1", "Potency": "inactive"},
      {"smiles": "COC1C(OC(=O)c2ccc(C)[nH]2)C(O)C(Oc2ccc3c(O)c(NC(=O)c4ccc(O)c(CC=C(C)C)c4)c(=O)oc3c2Cl)OC1(C)C", "note": "(stereo not given)", "Potency": "inactive"},
      {"smiles": "Cc1onc(-c2c(Cl)cccc2Cl)c1C(=O)Nc1ccc2c(C(F)(F)F)cc(=O)oc2c1", "Potency": "inactive"},
      {"smiles": "O=C(O)CCCCC1SCC2NC(=O)NC21", "note": "(stereo not given)", "Potency": "20 nM (active)"},
      {"smiles": "CCC(=Nc1cccc(C(F)(F)F)c1)c1c(O)n(C)c(=O)n(C)c1=O", "Potency": "inactive"},
      {"smiles": "Cc1cc(OC(=O)N(C)C)nc2c1c(C)nn2C", "Potency": "inactive"},
      {"smiles": "NC(Cc1cc(O)c(O)cc1O)C(=O)O", "note": "(stereo not given)", "Potency": "10000 nM (active)"},
      {"smiles": "O=C(O)CN1C(=O)CN=C(c2ccccn2)c2cc(Cl)ccc21", "Potency": "inactive"},
      {"smiles": "O=c1[nH]c(=S)n(-c2ccccc2)c(O)c1C=NCc1ccccn1", "Potency": "inactive"},
      {"smiles": "CC(C)[C@@]1(NC(=O)[C@H]2CC3c4cccc5[nH]cc(c45)C[C@H]3N(C)C2)O[C@@]2(O)C3CCCN3C(=O)[C@@H](Cc3ccccc3)N2C1=O", "note": "(stereo not given in full)", "Potency": "inactive"},
      {"smiles": "CC1CN=C(Nc2ccc(F)c(Cl)c2)S1", "note": "(stereo not given)", "Potency": "inactive"},
      {"smiles": "CCC(=NCc1cccnc1)c1c(O)n(-c2ccccc2C)c(=O)[nH]c1=O", "Potency": "inactive"},
      {"smiles": "CN(N=O)c1cc(O)ccc1O", "Potency": "inactive"}
    ]}
  ]
}
